Only a selection was taken, and hits are over-represented in it overall.
Pf Dd2 inh – qHTS Primary assay for Inhibitors of Plasmodium falciparum Dd2 growth in vitro | actives 4.3% (n = 120,000) | P. falciparum Dd2 growth, SYBR Green, 72 h | Potency, µM (highest dose often 28.9 µM), for inactives: at the top dose activity, negative = inhibition, usual class: inhibitors | AID 1347417, 2020; active = well fitted inhibition curve with a large enough effect;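 note: plate controls were DMSO vehicle for no effect and reference drug for full effect; nearly all actives have a fitted effect of over 65% in size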
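Infected erythrocytes (Dd2, 0.3% parasitemia, 2.5% hematocrit final) are added to compound in RPMI-1640/Albumax II medium, grown 72 h at 37C in low oxygen, then lysed with saponin/Triton-X containing SYBR Green and read by fluorescence.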
Starred values were filed as active, the others as inactive; [ ] = another dose, or the depositor's remark. Potency is the fitted concentration of half-maximal effect.

COc1ccc(C(=O)NC2CCCN(c3cc(-c4ccc(F)cc4)[nH]n3)C2)cc1 (configuration not stated) was read as Pf Dd2 inh -10.8%.
Screening CCCCn1c(COc2cccc(OC)c2)nc2ccccc21 returned Pf Dd2 inh -13.0%.
For CCCN1CCC2(CCN(C(=O)Nc3ccccc3)CC2)Oc2ccccc21 the results were Pf Dd2 inh inactive.
For O=C(c1nc(-c2cccc(C(F)(F)F)c2)c2ccccn12)N1CCN(c2ncccn2)CC1 the results were Pf Dd2 inh -1.6%.
Screening CCc1nc(-c2c3n(c(=O)n(CC(=O)Nc4c(C)cccc4C)c2=O)CCCC3)no1 returned Pf Dd2 inh inactive.
Screening Cc1cccc(NC(=O)Cn2c(-c3ccc(F)cc3)nc(C)cc2=O)c1 returned Pf Dd2 inh inactive.
`CN(Cc1ccc(N2CCCCC2)cc1)C(=O)CCC[C@H]1NC[C@@H]2C[C@H]1CN(Cc1ccccc1)C2` gave Pf Dd2 inh 4.47µM*.
`CN(Cc1ccccc1)Cc1cn([C@H]2CO[C@H]3[C@@H]2OC[C@@H]3NC(=O)c2ccc(C(F)(F)F)cc2)nn1` gave Pf Dd2 inh -6.5%.
`COCCn1ncc(N2CCCC(CC(=O)NCCc3ccccn3)C2)cc1=O` (configuration not stated) gave Pf Dd2 inh 27.3%.
`CCC(=O)N1CCC(C2CCN(CCC(C)C)C2)CC1` (configuration not stated) gave Pf Dd2 inh 22.7%.
Screening CCOc1ccc2nc(N(Cc3cccnc3)C(C)=O)sc2c1 returned Pf Dd2 inh inactive.
Screening COc1cncc(Nc2cnc3ccc(-c4ccc(OC)nc4)nn23)c1 returned Pf Dd2 inh inactive.
Screening c1cc(-c2ccco2)cc(-c2nc(C3CCOC3)no2)c1 (configuration not stated) returned Pf Dd2 inh 12.6µM*.
`CC(=O)Nc1ccc(CN2C[C@@H](F)[C@@H](OCc3nc4cc(C)c(C)cc4[nH]3)C2)cc1` gave Pf Dd2 inh 11.2µM*.
`O=C(Nc1ccccc1F)N1CC(Oc2cccc(-c3nc(-c4ccccc4)no3)c2)C1` gave Pf Dd2 inh 20.2%[5.79 µM].
Screening O=C(C1CCN(c2cnc3nccnc3c2)CC1)N1CCCCCC1 returned Pf Dd2 inh inactive.
For CC(C)C[C@@H]1N[C@H](C(=O)NC2CCC2)Cc2cn(Cc3ccccn3)c3cccc1c23 the results were Pf Dd2 inh 11.2µM*.
Screening Cc1ccc(-c2cn3c(n2)CO[C@@H](CNS(C)(=O)=O)C3)cc1 returned Pf Dd2 inh -1.5%[44.1 µM].
CCc1ccc(-n2c(SCc3nc(-c4cc(OC)ccc4OC)no3)nnc2-c2ccccc2)cc1 was read as Pf Dd2 inh 11.2µM*.
For Cc1nc(C)c(C(=O)N2[C@H]3CC[C@@H]2c2cnc(-c4ccc(F)cc4)nc2C3)s1 the results were Pf Dd2 inh -11.0%.
Screening COc1cc(NC(=O)C(Cc2ccccc2)NS(=O)(=O)c2cccc3nsnc23)cc(OC)c1 (configuration not stated) returned Pf Dd2 inh -29.2%.
CC(=O)Nc1ccc(Nc2nc3c(S(=O)(=O)c4cc(C)ccc4C)nnn3c3ccsc23)cc1 was read as Pf Dd2 inh -23.9%.
`COc1ccc([C@H]2C[C@@H](O)[C@@H](O)[C@@H]2NC(=O)c2ccccn2)cc1` gave Pf Dd2 inh -7.5%[44.1 µM].
COc1ccccc1CNC(=O)c1ccc2c(c1)N(C)C1CCCCN1C2=O (configuration not stated) was read as Pf Dd2 inh inactive.
For O=C1Nc2ccccc2CC12CCCN(Cc1ccncc1)C2 (configuration not stated) the results were Pf Dd2 inh -20.6%.
For Cc1ccc(S(=O)(=O)c2nnn3c2nc(NCc2cccs2)c2sccc23)cc1 the results were Pf Dd2 inh -29.1%.
For CC(C)c1ccc(C(=O)N2CCCC[C@H](N(C)C)C2)c(=O)n1C the results were Pf Dd2 inh 13.4%.
For CN(C)CC1(O)CCCN(Cc2ccc(-c3ccc(Cl)cc3)o2)C1 (configuration not stated) the results were Pf Dd2 inh -23.2%.
Cc1ccc(OCC(=O)Nc2nc(-c3ccc(Br)cc3)ns2)cc1C was read as Pf Dd2 inh 8.7%.
COc1ccc(CN2Cc3[nH]nc(-c4cccc(O)c4)c3CC2=O)cc1 was read as Pf Dd2 inh inactive.
Cc1ccccc1OCc1nc(C2CN(C(=O)c3ccc4ccccc4n3)C2)no1 was read as Pf Dd2 inh -11.9%.
Cc1cn2nc(C(=O)NCCCc3ccccc3)cc2c(N2CCCC2)n1 was read as Pf Dd2 inh inactive.
For COc1ccc(C(=O)N[C@@H]2CCC[C@@H]2C(=O)NCCc2ccc(OC)c(OC)c2)cc1 the results were Pf Dd2 inh -18.7%.
`CC(=O)N1CCc2cc(CNS(=O)(=O)c3ccc(F)cc3)ccc21` gave Pf Dd2 inh 41.7%.
Screening CCN(C(=O)CCc1nc(-c2ccc(C)cc2)no1)c1cc(C)ccc1C returned Pf Dd2 inh -15.4%.
For Cc1ccc(S(=O)(=O)c2nnn3c2nc(N2CCCC2)c2sccc23)cc1C the results were Pf Dd2 inh -5.3%.
CN(C)C[C@@H]1CN(Cc2ccccc2)C[C@H]1NC(=O)c1ccoc1 was read as Pf Dd2 inh inactive.
COc1ccc(CN2Cc3cc(NC(=O)c4ccc(F)cc4)ccc3OC(C)C2=O)c(OC)c1 (configuration not stated) was read as Pf Dd2 inh inactive.
